Assay results as given in PubChem BioAssay (NCATS).
Inconclusive results are not listed. Calls of active or inactive are those of the source. Unless noted, the call rests on the fitted dose curve; in most records, active means well fitted curve in either direction with a large enough effect (not every such curve was filed as active); inconclusive means small, poorly fitted or top-dose-only effect, or another doubt; inactive means flat fitted curve, though single readings scatter.

What was measured:
[1] = target: Lysosomal acid glucosylceramidase (Homo sapiens) (UniProt P04062); assay: Glucocerebrosidase-p2 (AID 348; in the data active means potency below about 10 µM; further: potency means the concentration at half of the fitted maximal effect); details: purified GBA, blue fluorogenic substrate, 40 min
Summary of the method: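 Compounds titrated from 0.6 nM upwards against 0.2 nM enzyme in pH 5.9 citric acid/KH2PO4, taurocholate, tween-20; blue fluorogenic substrate 80 uM, 40 min room temperature, stopped and read Ex 365/Em 440 for AC50.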

[2] = AP1 Signaling Pathway (AID 357); details: ME-180 AP-1-bla reporter, EGF-induced, beta-lactamase ratio, 5 h; at 7.69 µM (top of the series) unless noted;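 further: ME-180 reporter cells stimulated with EGF at its EC50 level; on the % scale 0 is the no-effect control and ±100 the full control effect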
Summary of the method: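 AP-1-bla ME-180 cells, Opti-MEM + 0.5% dialyzed FBS, plated overnight 37 °C. Cpd titration + EC50 EGF, 5 h 37 °C. CCF4 2.5 h RT; ex 405, em 460/530 ratio → %activity, AC50.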

[3] = NFAT Signaling Pathway (AID 444); details: Jurkat NFAT-bla M1, carbachol, beta-lactamase ratio, 5 h; at 7.69 µM (top of the series) unless noted;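 further: carbachol stimulus at about its EC50 of 1 µM final; on the % scale 0 is the no-effect control and ±100 the full control effect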
Summary of the method: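 Read-out: CCF4 FRET ratio (460 nm/530 nm) after 1 h RT dye loading, used for %activity and AC50 from titration series. Cells: Jurkat NFAT-β-lactamase/M1 line, treated with compound plus 1 uM carbachol for 5 h, 37 °C.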

[4] = Stat Signaling Pathway (AID 446); details: ME-180 SIE beta-lactamase reporter, IL-6 stimulated, 5 h; at 7.69 µM (top of the series) unless noted;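 further: ME-180 cervical cancer cells given 40 pM IL-6 alongside compound; SIE-controlled beta-lactamase reporter measured as 460/530 nm FRET emission ratio; on the % scale 0 is the no-effect control and ±100 the full control effect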
Summary of the method: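 Reporter line: ME-180 cervical carcinoma, SIE-beta-lactamase. Treatment: compound with 40 pM IL-6, 5 hrs, 37 C, in low-serum OPTI-MEM with 10 mM HEPES pH 7.3. Detection: 460/530 nm fluorescence.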

[5] = target: Glucocorticoid receptor (Homo sapiens) (UniProt P04150); assay: GR-EFC Redistribution (AID 451; calls by dose curve; further: potency means the concentration at half of the fitted maximal effect); details: CHO-K1 GR-EFC translocation, beta-gal luminescence, 2 h
Summary of the method: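 Translocation of GR-ED fusion to nuclear EA restores b-gal, read by luminescence after 1 h room-temperature detection. Engineered CHO-K1 biosensor cells, 1,000/well, exposed 2 h at 37 C to titrations up to 46 uM final.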

[6] = target: Mitogen-activated protein kinase 10 (Mus musculus) (UniProt Q61831); assay: JNK3 AlphaScreen Assay (AID 530); details: JNK3 lysate, c-Jun phosphorylation; series mostly up to 57.1 µM;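 further: kinase came from lysate of stimulated human HepG2 cells; signal reports phosphorylation of biotinylated GST-cJun 1-79 at Ser73 with 10 µM ATP; on the % scale 0 is the no-effect control and ±100 the full control effect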
Summary of the method: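 Room-temperature AlphaScreen kinase assay; pre-activated HepG2 lysate as JNK3 source, biotin-GST-cJun(1-79) substrate, 10 uM ATP, compound 15 min preincubation.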

[7] = target: 3',5'-cyclic-AMP phosphodiesterase 4B (Homo sapiens) (UniProt Q07343); assay: qHTS Assay for Inhibitors of PDE-IV (AID 607; active means well fitted activation curve with a large enough effect in the main read-out, with a control signal flat, not every such curve was filed as active; further: % of control where 0% means no effect); details: HEK293 ACTOne CNG channel cells, membrane potential fluorescence; series mostly up to 22.9 µM
Summary of the method: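 Cell-based read-out of cAMP via a modified cyclic nucleotide-gated channel and membrane potential dye (535/590 nm) in HEK293 cells expressing PDE4 endogenously. Compounds tested up to 22.9 uM final; 100 uM RO 20-1724 reference.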

[8] = target: Glucocorticoid receptor (Homo sapiens) (UniProt P04150); assay: GR-GFP Redistribution (AID 450;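 active means compounds whose dose series gives a full or clear partial fitted curve of increased nuclear translocation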; further: potency means the concentration at half of the fitted maximal effect); details: U2OS GR-GFP nuclear translocation, laser cytometry, 2 h
[9] = target: Cytochrome P450 2D6 (Homo sapiens) (UniProt P10635); assay: qHTS Assay for Inhibitors and Substrates of Cytochrome P450 2D6 (AID 891; active means well fitted inhibition curve with a large enough effect;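 further: luciferin methyl ether substrate demethylated by CYP2D6 with NADPH regeneration; on the % scale 0 is the no-effect control and ±100 the full control effect; nearly all actives have a fitted effect of over 60% in size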); details: recombinant CYP2D6, luciferin-ME EGE luminescence; series mostly up to 11.4 µM
Summary of the method: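 Human CYP2D6 (5 nM) with 30 uM Luciferin-ME EGE (at Km) in 100 mM KPO4, compound preincubated 10 min, then NADPH regeneration system for 60 min at room temperature. Luciferin read by luminescence; normalized to 1.43 uM quinidine.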

[10] = target: Cytochrome P450 2C19 (Homo sapiens) (UniProt P33261); assay: qHTS Assay for Inhibitors and Substrates of Cytochrome P450 2C19 (AID 899; active means well fitted inhibition curve with a large enough effect; further: on the % scale 0 is the no-effect control and ±100 the full control effect; nearly all actives have a fitted effect of over 60% in size); details: recombinant CYP2C19, luciferin-H EGE luminescence; series mostly up to 11.4 µM
Summary of the method: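 Reactions contain 5nM enzyme, 10uM Luciferin-H EGE (KM) and 50mM KPO4; compound preincubates 10 min at 37C, NADPH regeneration starts turnover for 60 min. Luminescence after detection reagent gives activity.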

[11] = qHTS Assay for Identification of Small Molecule Agonists for Hypoxia Response Element Signaling Pathway (AID 914; active means well fitted activation curve with a large enough effect in the signal ratio, with a control signal flat, not every such curve was filed as active; the % refers to the signal ratio; further: % of control where 0% means no effect); details: ME-180 (cervical carcinoma) HRE-bla reporter, beta-lactamase ratio, CoCl2, 17 h; stronger effect = higher value
Summary of the method: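 qHTS titration; ME-180 HRE-bla cells; EC50 CoCl2 co-treatment, 17 h at 37 degrees Celsius; CCF4 dye, ex 405nm, em 460nm and 530nm; %Activity from ratio; AC50.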

Chain of Lysosomal acid glucosylceramidase (Homo sapiens) (P04062 whole entry, looked up): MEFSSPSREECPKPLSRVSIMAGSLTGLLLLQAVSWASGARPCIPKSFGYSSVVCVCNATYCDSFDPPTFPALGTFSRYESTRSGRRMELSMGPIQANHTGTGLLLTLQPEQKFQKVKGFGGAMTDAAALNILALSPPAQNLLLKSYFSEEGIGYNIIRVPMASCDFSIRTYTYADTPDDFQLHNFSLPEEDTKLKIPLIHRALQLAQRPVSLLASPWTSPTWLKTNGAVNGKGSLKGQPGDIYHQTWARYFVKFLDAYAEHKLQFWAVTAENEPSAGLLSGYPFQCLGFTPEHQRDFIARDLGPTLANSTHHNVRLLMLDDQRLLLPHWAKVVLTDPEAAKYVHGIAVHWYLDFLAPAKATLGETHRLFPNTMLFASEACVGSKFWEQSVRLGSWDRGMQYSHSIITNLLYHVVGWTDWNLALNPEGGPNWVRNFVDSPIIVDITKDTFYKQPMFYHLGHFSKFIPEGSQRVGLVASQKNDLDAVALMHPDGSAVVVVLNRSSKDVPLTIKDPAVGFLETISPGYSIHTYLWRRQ
Chain of 3',5'-cyclic-AMP phosphodiesterase 4B (Homo sapiens) (Q07343 whole entry, looked up): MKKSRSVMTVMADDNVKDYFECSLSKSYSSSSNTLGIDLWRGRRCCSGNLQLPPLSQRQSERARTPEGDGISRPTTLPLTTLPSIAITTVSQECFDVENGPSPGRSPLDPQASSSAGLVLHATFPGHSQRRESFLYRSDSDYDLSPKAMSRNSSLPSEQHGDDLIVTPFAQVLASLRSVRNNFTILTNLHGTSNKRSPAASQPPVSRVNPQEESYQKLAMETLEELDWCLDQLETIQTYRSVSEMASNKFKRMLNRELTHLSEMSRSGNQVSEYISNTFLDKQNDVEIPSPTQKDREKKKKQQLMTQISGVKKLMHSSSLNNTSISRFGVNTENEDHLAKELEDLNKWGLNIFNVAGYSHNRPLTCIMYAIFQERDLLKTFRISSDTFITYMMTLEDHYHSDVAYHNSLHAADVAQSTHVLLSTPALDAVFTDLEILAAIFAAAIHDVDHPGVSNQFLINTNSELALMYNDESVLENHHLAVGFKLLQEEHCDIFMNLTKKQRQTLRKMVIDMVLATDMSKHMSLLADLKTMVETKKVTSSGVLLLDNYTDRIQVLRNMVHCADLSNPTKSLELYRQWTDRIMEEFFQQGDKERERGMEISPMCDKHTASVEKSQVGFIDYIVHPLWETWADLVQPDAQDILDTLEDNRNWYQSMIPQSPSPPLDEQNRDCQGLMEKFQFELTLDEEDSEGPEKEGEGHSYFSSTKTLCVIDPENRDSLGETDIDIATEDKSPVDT
Chain of Glucocorticoid receptor (Homo sapiens) (P04150 whole entry, looked up, the tested form may be a part): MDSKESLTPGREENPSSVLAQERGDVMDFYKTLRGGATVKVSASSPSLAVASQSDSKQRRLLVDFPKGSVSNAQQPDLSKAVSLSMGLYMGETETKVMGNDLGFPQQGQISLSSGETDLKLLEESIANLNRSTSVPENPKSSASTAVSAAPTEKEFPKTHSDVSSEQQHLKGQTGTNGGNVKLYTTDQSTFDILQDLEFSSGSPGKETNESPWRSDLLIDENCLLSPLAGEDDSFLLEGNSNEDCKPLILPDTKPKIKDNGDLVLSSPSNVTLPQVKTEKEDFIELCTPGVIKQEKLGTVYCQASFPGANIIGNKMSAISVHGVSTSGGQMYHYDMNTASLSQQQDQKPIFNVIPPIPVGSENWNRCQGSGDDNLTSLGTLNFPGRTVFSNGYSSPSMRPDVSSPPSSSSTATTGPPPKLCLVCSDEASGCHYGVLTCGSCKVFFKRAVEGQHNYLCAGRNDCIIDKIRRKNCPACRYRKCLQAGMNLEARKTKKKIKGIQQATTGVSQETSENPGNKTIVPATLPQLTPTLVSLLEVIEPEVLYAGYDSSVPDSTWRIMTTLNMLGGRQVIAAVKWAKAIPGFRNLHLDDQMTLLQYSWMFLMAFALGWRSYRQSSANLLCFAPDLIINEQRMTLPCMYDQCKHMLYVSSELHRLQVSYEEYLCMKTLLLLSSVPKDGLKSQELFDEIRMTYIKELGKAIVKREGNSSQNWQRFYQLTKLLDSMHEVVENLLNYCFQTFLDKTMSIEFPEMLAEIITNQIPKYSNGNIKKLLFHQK
Chain of Cytochrome P450 2C19 (Homo sapiens) (P33261 whole entry, looked up): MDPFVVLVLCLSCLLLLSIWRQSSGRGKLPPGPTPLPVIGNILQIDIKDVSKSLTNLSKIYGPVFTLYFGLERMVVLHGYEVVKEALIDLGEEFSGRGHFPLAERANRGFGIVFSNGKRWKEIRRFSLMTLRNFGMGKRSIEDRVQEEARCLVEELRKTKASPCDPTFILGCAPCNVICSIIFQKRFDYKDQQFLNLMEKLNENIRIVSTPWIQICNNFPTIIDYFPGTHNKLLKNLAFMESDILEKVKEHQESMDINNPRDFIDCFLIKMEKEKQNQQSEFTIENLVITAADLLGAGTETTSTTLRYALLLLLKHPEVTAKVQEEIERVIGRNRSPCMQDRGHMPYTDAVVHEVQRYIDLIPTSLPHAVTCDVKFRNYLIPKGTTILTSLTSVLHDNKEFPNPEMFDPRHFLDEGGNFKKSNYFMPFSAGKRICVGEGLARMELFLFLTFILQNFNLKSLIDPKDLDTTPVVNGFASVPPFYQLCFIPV
Chain of Cytochrome P450 2D6 (Homo sapiens) (P10635 whole entry, looked up): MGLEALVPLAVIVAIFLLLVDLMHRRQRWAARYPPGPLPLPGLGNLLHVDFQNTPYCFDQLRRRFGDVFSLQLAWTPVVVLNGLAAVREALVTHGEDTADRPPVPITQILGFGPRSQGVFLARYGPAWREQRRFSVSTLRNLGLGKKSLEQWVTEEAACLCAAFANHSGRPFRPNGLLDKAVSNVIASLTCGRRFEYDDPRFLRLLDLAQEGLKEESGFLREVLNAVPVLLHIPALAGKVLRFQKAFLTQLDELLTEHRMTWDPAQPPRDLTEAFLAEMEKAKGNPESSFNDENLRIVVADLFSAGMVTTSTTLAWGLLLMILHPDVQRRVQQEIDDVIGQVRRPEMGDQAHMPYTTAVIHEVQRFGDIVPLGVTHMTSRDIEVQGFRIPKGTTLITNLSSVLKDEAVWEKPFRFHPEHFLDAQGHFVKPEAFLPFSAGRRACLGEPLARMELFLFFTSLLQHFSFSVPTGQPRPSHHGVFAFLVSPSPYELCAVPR

O=C(O)[C@@H](O)[C@@H](O)[C@@H]1[O][Sb][O][C@@H]1CO
inactive: Potency [1] > 11.4 µM | activity change, negative = inhibition [2] 4.54% | activity change, negative = inhibition [3] 5.74% | activity, negative = inhibition [4] 1.94% | Potency [5] > 9.22 µM | activity change, negative = inhibition [6] 1.63% [at 11.4 µM] | outcome [7]

c1ccc(C[N+]23CN4CN(CN(C4)C2)C3)cc1
inactive: Potency [1] > 11.4 µM | activity change, negative = inhibition [2] 0.854% | activity change, negative = inhibition [3] 6.01% | activity, negative = inhibition [4] 6.74% | Potency [8] > 46 µM | Potency [5] > 9.22 µM | outcome [7]

O=[As](O)(O)c1ccc(NCc2ccccc2)cc1
inactive: Potency [1] > 11.4 µM | activity change, negative = inhibition [2] -4.31% | activity change, negative = inhibition [3] 11% | activity, negative = inhibition [4] 11.2% | Potency [5] > 9.22 µM | outcome [7] | Potency [9]

CCN=C=NCCCN(C)C
inactive: Potency [1] > 11.4 µM | activity change, negative = inhibition [2] 5.33% | activity change, negative = inhibition [3] 4.76% | activity, negative = inhibition [4] 2.84% | Potency [8] > 46 µM | Potency [5] > 9.22 µM | outcome [7] | Potency [9]

O=C(O)C[C@H]1OCC=C2CN3CC[C@]45c6ccccc6N[C@@H]4[C@H]1[C@H]2C[C@H]35
inactive: Potency [1] > 11.4 µM | activity change, negative = inhibition [2] 0.952% | activity change, negative = inhibition [3] -1.05% | activity, negative = inhibition [4] -4.29% | Potency [5] > 9.22 µM | activity change, negative = inhibition [6] 8.39% [at 11.4 µM] | outcome [7]

COC(=O)[C@@H]1c2cc3c(c(O)c2[C@@H](O)C[C@]1(C)O)C(=O)c1c(O)cc2c(c1C3=O)O[C@H]1O[C@@]2(C)[C@@H](O)[C@H](N(C)C)[C@H]1O
inactive: Potency [1] > 11.4 µM | activity change, negative = inhibition [2] -3.96% | activity change, negative = inhibition [3] 6.8% | activity, negative = inhibition [4] -3.22% | Potency [5] > 9.22 µM | activity change, negative = inhibition [6] -5.17% [at 11.4 µM] | outcome [7]

CC(C)CNCCc1ccccn1
inactive: Potency [1] > 11.4 µM | activity change, negative = inhibition [2] 11.4% | activity change, negative = inhibition [3] 10.3% | activity, negative = inhibition [4] 0.662% | Potency [8] > 46 µM | Potency [5] > 9.22 µM | activity change, negative = inhibition [6] 2.37% [at 11.4 µM] | outcome [7] | Potency [10] | activation [11] 5.07%

C[C@@]12CC[C@H]3[C@@H](CC[C@H]4C[C@@H](O)CC[C@]43C)[C@H]1CC[C@@H]2C(=O)C[C@H](O)C(F)(F)F
inactive: Potency [1] > 11.4 µM | activity change, negative = inhibition [2] 5.97% | activity change, negative = inhibition [3] 5.84% | activity, negative = inhibition [4] -6.11% | Potency [5] > 9.22 µM | activity change, negative = inhibition [6] -0.552% [at 11.4 µM] | outcome [7]

O=C(O)c1cccc([As]=[As]c2cccc(C(=O)O)c2)c1 (centres undefined)
inactive: Potency [1] > 11.4 µM | activity change, negative = inhibition [2] -0.316% | activity change, negative = inhibition [3] -6.47% | activity, negative = inhibition [4] 2.08% | Potency [5] > 9.22 µM | activity change, negative = inhibition [6] -0.547% [at 11.4 µM] | outcome [7]

N[C@@H](Cc1cc(Br)c(O)c(Br)c1)C(=O)O
inactive: Potency [1] > 11.4 µM | activity change, negative = inhibition [2] -11.9% | activity, negative = inhibition [4] 5.31% | Potency [8] > 46 µM | Potency [5] > 9.22 µM | activity change, negative = inhibition [6] 1.55% [at 11.4 µM] | outcome [7]

O=S(=O)(NCCO)c1cc[c]([Sb](=[O])([OH])[OH])cc1
inactive: Potency [1] > 11.4 µM | activity change, negative = inhibition [2] -1.39% | activity, negative = inhibition [4] 6.67% | Potency [8] > 46 µM | Potency [5] > 9.22 µM | activity change, negative = inhibition [6] 1.82% [at 11.4 µM]

CC(C)c1nccn1Cc1ccc(Cl)cc1Cl
inactive: Potency [1] > 11.4 µM | activity change, negative = inhibition [2] -14.8% | activity, negative = inhibition [4] 1.75% | Potency [8] > 46 µM | Potency [5] > 9.22 µM | activity change, negative = inhibition [6] -0.456% [at 11.4 µM] | outcome [7]

CN(C)CCC(C#N)(c1ccccc1)c1ccccc1
inactive: Potency [1] > 11.4 µM | activity change, negative = inhibition [2] 6.93% | activity, negative = inhibition [4] 6.64% | Potency [8] > 46 µM | Potency [5] > 9.22 µM | activity change, negative = inhibition [6] 2.05% [at 11.4 µM] | outcome [7]

ClCC[N+]12CC[N+](CCCl)(CC1)C2 (tested in a mixture with another compound)
inactive: Potency [1] > 11.4 µM | activity change, negative = inhibition [2] 1.69% | activity change, negative = inhibition [3] -23.8% | activity, negative = inhibition [4] 3.41% | activity change, negative = inhibition [6] 2.18% [at 11.4 µM]

O=C(O)[C@H](Cc1cnc[nH]1)N1C(=O)c2ccccc2C1=O
inactive: Potency [1] > 11.4 µM | activity change, negative = inhibition [2] -8.47% | activity, negative = inhibition [4] 4.43% | Potency [8] > 46 µM | Potency [5] > 9.22 µM | activity change, negative = inhibition [6] 41.7% [at 11.4 µM] | outcome [7]

Cc1ccc(S(=O)ON2CCC(C(=O)O)(c3ccccc3)CC2)cc1 (centres undefined)
inactive: Potency [1] > 11.4 µM | activity change, negative = inhibition [2] -1.29% | activity change, negative = inhibition [3] 5.73% | activity, negative = inhibition [4] 8.69% | Potency [5] > 9.22 µM | activity change, negative = inhibition [6] 5.44% [at 11.4 µM] | outcome [7] | Potency [10]
